{
  "source": "PubChem BioAssay AID1053127",
  "about": "(Broad Institute, 2014)",
  "note": "Results with a measured potency or affinity are listed apart. Unmarked numbers belong to inactive results.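 How the source made its calls: active means compounds whose fitted curve of lowered CTGF expression reaches half effect within a set concentration limit; inconclusive means flat moderate drop in CTGF, or unreliable curve fit; inactive means the rest.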",
  "data": [
    {"assay": "CTGF mRNA reduction under YAP1 overexpression, dose response, mechanism study for YAP1 pathway inhibitor project, DLD1 cells, RT-qPCR, cherry-pick (AID 1053127)", "details": "DLD1 YAP1-overexpressing, 24 h; series mostly up to 26 µM; CTGF fold change (delta-delta-Ct), lower = inhibition: at the top concentration", "values": [
      {"smiles": "O=C(Cc1ccncc1)N1CCCCN2[C@@H](CO)[C@@H](c3ccc(C#Cc4ccccc4F)cc3)[C@@H]2C1", "CTGF fold change (delta-delta-Ct), lower = inhibition": "0.849 unspecified [at 23.5 µM]"},
      {"smiles": "COc1cccc(-c2ccc([C@H]3[C@H](CO)N4CCCCN(C(=O)Cc5ccncc5)C[C@@H]34)cc2)c1", "CTGF fold change (delta-delta-Ct), lower = inhibition": "1.02 unspecified"},
      {"smiles": "O=C(Cc1ccncc1)N1CCCCN2[C@H](CO)[C@H](c3ccc(C#Cc4ccccc4F)cc3)[C@H]2C1", "CTGF fold change (delta-delta-Ct), lower = inhibition": "1.12 unspecified"},
      {"smiles": "COc1cccc(-c2ccc([C@@H]3[C@H]4CN(C(=O)Cc5ccncc5)CCCCN4[C@H]3CO)cc2)c1", "CTGF fold change (delta-delta-Ct), lower = inhibition": "1.96 unspecified"},
      {"smiles": "O=C(Cc1ccncc1)N1CCCCN2[C@@H](CO)[C@H](c3ccc(C#Cc4ccccc4F)cc3)[C@@H]2C1", "CTGF fold change (delta-delta-Ct), lower = inhibition": "0.964 unspecified"},
      {"smiles": "O=C(Cc1ccncc1)N1CCCCN2[C@H](C1)[C@@H](c1ccc(C#Cc3ccccc3F)cc1)[C@@H]2CO", "CTGF fold change (delta-delta-Ct), lower = inhibition": "1.19 unspecified"},
      {"smiles": "COc1cccc(-c2ccc([C@H]3[C@@H](CO)N4CCCCN(C(=O)Cc5ccncc5)C[C@H]34)cc2)c1", "CTGF fold change (delta-delta-Ct), lower = inhibition": "1.65 unspecified"},
      {"smiles": "COc1cccc(-c2ccc([C@H]3[C@@H](CO)N4CCCCN(C(=O)Cc5ccncc5)C[C@@H]34)cc2)c1", "CTGF fold change (delta-delta-Ct), lower = inhibition": "1.26 unspecified"},
      {"smiles": "COc1cccc(-c2ccc([C@@H]3[C@@H](CO)N4CCCCN(C(=O)Cc5ccncc5)C[C@H]34)cc2)c1", "CTGF fold change (delta-delta-Ct), lower = inhibition": "1.2 unspecified"},
      {"smiles": "COc1cccc(-c2ccc([C@@H]3[C@H](CO)N4CCCCN(C(=O)Cc5ccncc5)C[C@@H]34)cc2)c1", "CTGF fold change (delta-delta-Ct), lower = inhibition": "0.988 unspecified"}
    ]}
  ]
}
